Data taken from PubChem BioAssay (Tox21).
Activity calls are given as the source filed them. Calls come from the whole dose curve; as a rule, active = well fitted curve in the direction sought with a large enough effect in the repeat runs; inconclusive = weak or mixed curves; inactive = flat fitted curve, though single readings scatter.

Test: qHTS assay to test for compound auto fluorescence at 460 nm (blue) in HEK293 cells (AID 720678)
Details: blue autofluorescence 405/460 nm; series mostly up to 91.3 µM; fluorescence, % of triamterene: at the top concentration
Description: National Center for Advancing Translational Sciences [NCATS]
NIH Chemical Genomics Center [NCGC]
U.S. Environmental Protection Agency [EPA]
National Institutes of Environmental Health Sciences [NIEHS]
National Toxicology Program [NTP]
U.S. Food and Drug Administration [FDA]
Compound auto fluorescence often interferes with screening of the compound library against various biological targets and signaling pathways. Some of these compounds may have fluorophoric properties. Such properties may interfere with the assay outputs resulting in false positives and/or negatives. To decrease such complications and ensure the compound activities are relevant in terms of biological response, the Tox21 10K compound library was screened for auto fluorescence.
From the fluorophores used as reporter signals in our screening assays, the auto fluorescence equivalencies of compounds against three fluorophores have been evaluated: Triamterene, Fluorescein and Rose Bengal sodium for blue, green and red fluorescence, respectively. The fluorescence intensities were measured using Excitation/Emission wavelengths at 405/460nm, 485/535nm and 540/590nm for blue, green and red labels, respectively. This assay includes the blue fluorescence data.
Tox21 Assay Protocol Summary:
2,000 HEK293 cells in 5 uL of culture medium containing 10% dialyzed FBS per well were dispensed into black wall/clear bottom 1536-well plates using a Multidrop Combi Dispenser (Thermo Scientific). The assay plates were incubated for 4-5 hr at 37C to allow cell attachment to the well bottom, followed by the transfer of 23 nL compound or DMSO vehicle by a pintool work station (Kalypsys, San Diego, CA). After the assay plates were incubated overnight at 37C and 5% CO2, fluorescence intensities in the assay plates were measured by an Envision (PerkinElmer, Shelton, CT) plate reader using three labels for measuring blue, green and red fluorescence at […] 460, 535 and 590nm respectively.
% is set by controls: 0 for no effect and ±100 for the full control effect.

**Q.** With `O=c1[nH][nH]c(=O)c2cc([N+](=O)[O-])ccc12` as the compound, how does the “fluorescence, % of triamterene” value read?
**A.** The value was -0.246% [at 95.7 µM] (inactive).

**Q.** Which “fluorescence, % of triamterene” value does the source give for `CC(=O)OCC1=C(C(=O)O)N2C(=O)[C@@H](NC(=O)CSc3ccncc3)[C@H]2SC1` here?
**A.** Its value is -0.228% [at 46 µM] (inactive).

**Q.** With `CCCCCCOC(=O)CCCCC` as the compound, how does the “fluorescence, % of triamterene” value read?
**A.** The value was -0.0867% (inactive).

**Q.** With `O=c1[nH]c2cc(C(F)(F)F)c(N3CCOCC3)cc2n(CP(=O)(O)O)c1=O` as the compound, how does the “fluorescence, % of triamterene” value read?
**A.** Its value is 0.169% [at 46 µM] (inactive).

**Q.** Which “fluorescence, % of triamterene” value does the source give for `CCN(CC)C(=O)/C(C#N)=C/c1cc(O)c(O)c([N+](=O)[O-])c1` here?
**A.** Its value is -0.547% [at 46 µM] (inactive).

**Q.** For `COc1ccc2nc(S(=O)Cc3ncc(C)c(OC)c3C)[nH]c2c1` (stereo not given), which Potency is on record?
**A.** The Potency was “inactive”.

**Q.** Which fluorescence, % of triamterene does the source give for `CC(C(=O)O)c1ccc(C(=O)c2cccs2)cc1` (stereo not given) here?
**A.** The fluorescence, % of triamterene was -0.243% [at 18.6 µM] (inactive).

**Q.** With `CC(=O)c1ccc[nH]1` as the compound, how does the “fluorescence, % of triamterene” value read?
**A.** Its value is -0.374% (inactive).

**Q.** With `COc1cc(NCc2ccc3nc(N)nc(N)c3c2C)cc(OC)c1OC` as the compound, how does the “fluorescence, % of triamterene” value read?
**A.** The value was 0.529% [at 46 µM] (inactive).

**Q.** For `O=C1[C@@H]2[C@H]3CC[C@H](C3)[C@@H]2C(=O)N1CCCCN1CCN(c2ncccn2)CC1`, which “fluorescence, % of triamterene” value is on record?
**A.** Its value is 0.0112% [at 46 µM] (inactive).

**Q.** For `CCCCCCCCCCCCCC(=O)OCC(O)CO` (stereo not given), which “fluorescence, % of triamterene” value is on record?
**A.** The value was 0.188% (inactive).

**Q.** With `BrC(Br)C(Br)Br` as the compound, how does the “fluorescence, % of triamterene” value read?
**A.** The value was 0.0047% (inactive).

**Q.** Which “fluorescence, % of triamterene” value does the source give for `CCN(CC)CCOC(=O)C(c1ccccc1)c1ccccc1` here?
**A.** Its value is 0.079% [at 46 µM] (inactive).

**Q.** Which “fluorescence, % of triamterene” value does the source give for `CC(=O)NNC(C)=O` here?
**A.** Its value is -0.0415% [at 95.7 µM] (inactive).

**Q.** With `CC(=O)C(C)=O` as the compound, how does the “fluorescence, % of triamterene” value read?
**A.** Its value is 0.0769% (inactive).

**Q.** With `CC(C)c1ccc(C#N)cc1` as the compound, how does the “fluorescence, % of triamterene” value read?
**A.** The value was 0.207% (inactive).

**Q.** Which “fluorescence, % of triamterene” value does the source give for `CC/C=C\C/C=C\C/C=C\CCCCCCCC(=O)OCC` here?
**A.** Its value is 0.146% [at 95.7 µM] (inactive).

**Q.** Which Potency does the source give for `C[C@@H]1[C@H](O)[C@@H](C)/C=C/C=C\C=C\C=C\C=C\C=C\C=C\[C@H](O[C@@H]2O[C@H](C)[C@@H](O)[C@H](N)[C@@H]2O)C[C@@H]2O[C@](O)(C[C@@H](O)C[C@@H](O)[C@H](O)CC[C@@H](O)C[C@@H](O)CC(=O)O[C@H]1C)C[C@H](O)[C@H]2C(=O)O` (stereo in doubt) here?
**A.** Its Potency is “inactive”.

**Q.** With `CCC(Cl)CC(Cl)C(Cl)C(Cl)C(Cl)C(C)Cl` (stereo not given) as the compound, how does the fluorescence, % of triamterene read?
**A.** The fluorescence, % of triamterene was 0.1% [at 13.4 µM] (inactive).

**Q.** For `COC(C)(C)OC`, which “fluorescence, % of triamterene” value is on record?
**A.** Its value is -0.361% (inactive).

**Q.** For `CC(C)(C)NCC(O)COc1cccc2c1C[C@H](O)[C@H](O)C2` (stereo not given in full), which fluorescence, % of triamterene is on record?
**A.** The fluorescence, % of triamterene was 0.0252% [at 18.6 µM] (inactive).

**Q.** For `CC(C)COC(=O)COc1cc(Cl)c(Cl)cc1Cl`, which “fluorescence, % of triamterene” value is on record?
**A.** Its value is 0.0082% (inactive).

**Q.** For `FC(F)(F)C(F)(F)C(F)(F)C(F)(F)CCI`, which “fluorescence, % of triamterene” value is on record?
**A.** Its value is 0.0243% [at 46 µM] (inactive).

**Q.** For `C=Cc1ccc(OC(C)=O)cc1`, which “fluorescence, % of triamterene” value is on record?
**A.** Its value is 0.116% (inactive).

**Q.** Which “fluorescence, % of triamterene” value does the source give for `O=[N+]([O-])C1(Br)COCOC1` here?
**A.** Its value is -0.0278% (inactive).

**Q.** Which “fluorescence, % of triamterene” value does the source give for `CC(C)OC(=O)c1ccccc1C(=O)OC(C)C` here?
**A.** Its value is 0.641% (inactive).

**Q.** With `Nc1ccc(NC(=O)c2ccc(N)cc2)cc1` as the compound, how does the “fluorescence, % of triamterene” value read?
**A.** Its value is 0.0277% (inactive).

**Q.** For `C=C(C)C(=O)OCCC(F)(F)C(F)(F)C(F)(F)C(F)(F)C(F)(F)C(F)(F)F`, which “fluorescence, % of triamterene” value is on record?
**A.** Its value is -0.25% (inactive).

**Q.** With `CCCCCC` as the compound, how does the “fluorescence, % of triamterene” value read?
**A.** Its value is 0.0217% (inactive).

**Q.** Which “fluorescence, % of triamterene” value does the source give for `Oc1ccc2c(c1)Cc1ccccc1-2` here?
**A.** The value was -0.0051% (inactive).

**Q.** Which “fluorescence, % of triamterene” value does the source give for `O=C(C(=O)c1ccco1)c1ccco1` here?
**A.** Its value is 1.08% (inactive).

**Q.** Which “fluorescence, % of triamterene” value does the source give for `Nc1ccc(S(=O)(=O)NCc2ccccc2)cc1` here?
**A.** The value was -0.0011% [at 46 µM] (inactive).

**Q.** With `CC(=O)Oc1cccc(O)c1` as the compound, how does the “fluorescence, % of triamterene” value read?
**A.** The value was -0.0976% [at 46 µM] (inactive).

**Q.** For `Cc1ccc2c(c1[N+](=O)[O-])C(=O)c1ccccc1C2=O`, which “fluorescence, % of triamterene” value is on record?
**A.** The value was -0.234% [at 46 µM] (inactive).

**Q.** For `CCN(Cc1cccc(S(=O)(=O)O)c1)c1ccc(C(=C2C=CC(=[N+](CC)Cc3cccc(S(=O)(=O)O)c3)C=C2)c2ccccc2S(=O)(=O)[O-])cc1`, which “fluorescence, % of triamterene” value is on record?
**A.** Its value is 0.457% (inactive).

**Q.** With `CCO[Si](C)(CCCOCC1CO1)OCC` (stereo not given) as the compound, how does the “fluorescence, % of triamterene” value read?
**A.** Its value is 0.0866% (inactive).

**Q.** Which “fluorescence, % of triamterene” value does the source give for `CCCCCCCCCCCCCCCCCC(=O)OCC(CC)CCCC` (stereo not given) here?
**A.** Its value is -0.0052% (inactive).

**Q.** With `O=[N+]([O-])c1ccc2ncccc2c1` as the compound, how does the “fluorescence, % of triamterene” value read?
**A.** The value was 0.0362% (inactive).

**Q.** With `Cc1ccc(NC(=O)N(C)C)cc1NC(=O)N(C)C` as the compound, how does the “fluorescence, % of triamterene” value read?
**A.** The value was -0.0112% (inactive).

**Q.** With `CCCOC(=O)c1c(Cl)c(Cl)c(Cl)c(Cl)c1C(=O)OCCC` as the compound, how does the “fluorescence, % of triamterene” value read?
**A.** The value was 0.0711% (inactive).
